Shown are actives, neighbours in structure and some others; about 7.4% of the full set was active somewhere.
Luc counter: counter-screen: inhibitors of Kinase-Glo firefly luciferase; Kinase-Glo luciferase, ATP luminescence, 8 min; Potency, µM (titrated, usually from 38.3 µM), for inactives: at the highest dose activity change, negative = inhibition, actives largely listed as inhibitors; hit rate 0.28% among 200,000; AID 1379; further: on the % scale 0 is the no-effect control and ±100 the full control effect; nearly all actives have a fitted effect of over 60% in size
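Luminescence was the read-out, taken after 8-minute incubation at ambient temperature. Luciferase turned over luciferin with 10 uM ATP in imidazole pH 7.2 buffer containing KCl, MgCl2, Tween 20 and BSA.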
FLuc counter: inhibits or activates purified firefly luciferase, miR-21 counter-screen | P08659 | purified FLuc, Km substrates, luminescence inhibition | Potency, µM (series often up to 57.5 µM), for inactives: at the highest dose activity change, negative = inhibition, usual class: inhibitors | hit rate 6.9% among 360,000 | AID 588342;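 further: plate controls were vehicle for no effect and reference inhibitor for full effect; nearly all actives have a fitted effect of over 55% in size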
Target sequence (P08659 whole entry, looked up): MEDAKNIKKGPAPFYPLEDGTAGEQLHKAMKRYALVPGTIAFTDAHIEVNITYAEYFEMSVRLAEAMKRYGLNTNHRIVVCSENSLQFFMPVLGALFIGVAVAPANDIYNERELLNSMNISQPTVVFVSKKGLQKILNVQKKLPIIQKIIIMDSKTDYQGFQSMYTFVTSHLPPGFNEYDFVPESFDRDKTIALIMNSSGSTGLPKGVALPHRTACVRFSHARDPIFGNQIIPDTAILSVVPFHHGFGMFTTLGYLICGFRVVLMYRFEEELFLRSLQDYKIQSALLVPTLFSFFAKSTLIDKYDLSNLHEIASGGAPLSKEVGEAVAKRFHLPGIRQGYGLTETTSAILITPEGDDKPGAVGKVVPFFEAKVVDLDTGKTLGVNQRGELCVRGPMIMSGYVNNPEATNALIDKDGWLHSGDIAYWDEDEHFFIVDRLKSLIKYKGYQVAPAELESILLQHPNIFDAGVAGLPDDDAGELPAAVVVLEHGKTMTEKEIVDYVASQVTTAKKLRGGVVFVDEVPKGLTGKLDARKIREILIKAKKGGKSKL
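Purified P. pyralis luciferase, 10 nM final, with Km-level 10 uM D-luciferin and 10 uM ATP in 50 mM Tris acetate pH 7.5, 10 mM Mg acetate, 0.01% Tween-20, 0.05% BSA; 6-point qHTS titration about 60 µM downward; luminescence read.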
SMN2 splice enh: SMN2 splice variant enhancement | HEK293 SMN2-luciferase splicing reporter, luminescence, 30-36 h | hit rate 2.8% among 210,000 | Potency, µM (top dose mostly 46.1 µM), for inactives: top-dose activity change, positive = activation, hits mostly activators; further: % of control where 0% means no effect; nearly all actives have a fitted effect of over 55% in size
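HEK293 cells carry an SMN2 […]–luciferase reporter in which exon 7 inclusion puts luciferase in frame. Cells were plated 10-12 h before compound addition, then incubated 30-36 h at 37C. ONE-Glo luminescence was read; sodium butyrate at 4.5 mM final served as control.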
ELG1 genotoxic: induces genotoxicity in HEK293T cells with luciferase-tagged ELG1; HEK293T ELG1-luciferase reporter, luminescence, 16 h; Potency, µM (top dose mostly 46 µM), for the others: at the top dose activity change, positive = activation, most hits filed as activators; hit rate 1.3% among 330,000; further: % of control where 0% means no effect; nearly all actives have a fitted effect of over 60% in size
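16 hr compound incubation (37 °C, 5% CO2) of HEK293T cells carrying luciferase-tagged ELG1; luciferase then measured by ONE-Glo luminescence after 30 min at RT.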
NPC1 promoter act: NPC1 promoter activation. Huh7 NPC1 promoter luciferase reporter, 24 h. Potency, µM (top dose mostly 9.22 µM), inactives show top-dose activation, hits mostly activators. hit rate 2.4% among 320,000. AID 485313; further: % of control where 0% means no effect; nearly all actives have a fitted effect of over 60% in size
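Luminescence read-out of NPC1 promoter-driven luciferase in stably transfected Huh7 cells; compounds delivered in DMSO and left 24 h at 37C, 5% CO2, qHTS titration format.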
Rab9 prom act: activators of Rab9 promoter | Huh7 Rab9 promoter-luciferase reporter, luminescence, 24 h | Potency, µM (titrated, usually from 9.22 µM), for the others: at the top dose activation, negative = inhibition, most hits filed as activators | hit rate 2.8% among 320,000 | AID 485297; further: % of control where 0% means no effect; nearly all actives have a fitted effect of over 60% in size
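Quantitative HTS format; Huh7 Rab9-luciferase reporter cells (1500/well) receive compound 2 h post-plating, incubate 24 h at 37 °C, then get luciferase reagent for 10 min before luminescence reading.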
Starred values were filed as active, the others as inactive; ? = inconclusive; · = no result shown; [ ] = remark or other dose. The call rests on the fitted dose curve; in most records, active means well fitted curve in the direction sought with a large enough effect; inconclusive means small, poorly fitted or top-dose-only effect, or another doubt; inactive means no such curve, though single readings can be large; an effect the other way counts as inactive or inconclusive. Potency means the concentration at half of the fitted maximal effect.

SMILES | Luc counter | FLuc counter | SMN2 splice enh | ELG1 genotoxic | NPC1 promoter act | Rab9 prom act
CCCCn1c(C)cc2c(c1=O)C1O[C@](c3ccsc3)(Cc3ccccc31)O2 | · | 1%[11.5 µM] | · | · | 1%[1.84 µM] | 0%[1.84 µM]
COc1ccccc1/C=C/C(=O)c1ccccc1 | · | 1.9µM* | · | ? | ? | ?
C=CCn1cccc(C(=O)Nc2ccc(N(C)C)cc2)c1=O | · | 8.5µM* | · | ? | 3.5µM* | 4µM*
COc1ccc(/C=N/NC(=O)c2ccco2)cc1OCc1ccccc1 | · | -12% | · | -1% | 0% | -4%
CCCc1cc(C(=O)Nc2cc(C)on2)no1 | 15% | 21µM* | 5% | ? | 2% | -5%
O=C(O)c1cccc(N=Nc2c(S(=O)(=O)O)ccc3c2C(=O)c2ccccc2C3=O)c1O | -2%[7.66 µM] | · | -5%[9.22 µM] | · | · | ·
Cc1cn(CCC(=O)Nc2ccc(N3CCOCC3)cc2)c2ccccc12 | · | 13µM* | · | ? | ? | ?
N/C(=N\OC(=O)c1ccco1)c1ccc(Br)cc1 | -14% | 6.7µM* | 20% | ? | ? | ?
COc1ccc(OC)c(-n2nnc(-c3nc(-c4ccc5c(c4)OCO5)no3)c2C)c1 | · | 6% | · | · | · | ·
O=C(COC(=O)c1cnccn1)c1ccccc1 | -2% | ? | -16% | -2% | 1% | -5%
COc1ccc(NC(=S)N2CCC(c3ccccc3)C2)cc1 (configuration not stated) | · | 6.7µM* | · | 9.2µM* | 2.5µM* | 2µM*
COc1ccc(-c2cn(Cc3ccc4c(c3)C(=O)c3ccccc3C4=O)nn2)cc1 | · | -2% | · | 12% | 0% | -3%
Cc1ccc(-c2ccc(SCC(=O)NCC3CCCO3)nn2)cc1 (configuration not stated) | -3% | 17µM* | -1% | 2% | 11% | 18%
CNC(=O)c1sc(-c2ccc(Cl)cc2)nc1C | -4% | 15µM* | ? | · | · | ·
CCc1ccc(/C=N/Nc2ncnc3nc[nH]c23)cc1 | · | 3µM* | · | 7.3µM* | 2.8µM* | 1.3µM*
CCc1ccc(C(=O)c2cn(CC(=O)Nc3ccc(OC)c(Cl)c3)c3nc(C)ccc3c2=O)cc1 | · | -5% | · | · | · | ·
c1ccc(-c2nc3cc4ccccc4cc3[nH]2)nc1 | 11µM* | 0.11µM* | 0.45µM* | 0.23µM* | 0.63µM* | 0.63µM*
O=C(Nc1ccc(COc2ccccc2)cc1)Nc1cccc(C(=O)O)c1 | · | 0.85µM* | · | 11% | ? | 2.8µM*
Cc1ccc(/C=C/C(=O)NCCc2ccccc2)o1 | · | 17µM* | · | ? | ? | ?
O=C(Nc1ccc(SC(F)(F)F)cc1)c1ccccn1 | -18% | 0.85µM* | 2.2µM* | 2.3µM* | ? | 1.4µM*
c1ccc(-c2ncc(-c3ccn[nH]3)s2)cc1 | -24% | 3.4µM* | 2.8µM* | ? | 1.4µM* | 0.56µM*
CN(C)c1ccc(NC(=O)N2CCOCC2)cc1 | -18% | 24µM* | ? | 15% | 7% | 9%
COC(=O)[C@@H]1CCCN1C(=O)CCc1nnc(CCc2c[nH]c3ccccc23)o1 | -6% | 17µM* | · | 8% | 12% | 13%
Cc1ccccc1OCC(=O)N/N=C/c1c(C)nn(-c2ccccc2)c1Cl | 2% | ? | 17% | 0% | -6% | -8%
Cc1cc(C(F)(F)F)c(C#N)c(N2CCOCC2)n1 | 0% | 1% | -10% | 0% | -3% | -2%
SMILES | Luc counter | FLuc counter | SMN2 splice enh | ELG1 genotoxic | NPC1 promoter act | Rab9 prom act
COc1ccc(NC(=O)c2ccccc2NC(=O)NC2CCCCC2)cc1 | -2% | 5.4µM* | 20% | 4% | 21% | 18%
Cc1ccc(NC(=O)c2cc(-c3ccccc3)n[nH]2)cc1 | · | ? | · | 6% | 0% | 0%
CC1=NN(c2ccccc2)C(=O)C1N=Nc1ccc(C)cc1 (configuration not stated) | 12% | -17% | 21% | 1% | 1% | -2%
COc1ccc(N(C)S(=O)(=O)c2ccc3c(c2)n(C)c(=O)c(=O)n3C)cc1 | · | 0% | -5% | · | · | ·
CCCC(=O)Nc1ccc(-c2cn3cccnc3n2)cc1 | · | 17µM* | · | 13% | 28% | ?
Cc1ccc(C)c(N2CCN(c3ncnc4c3cnn4-c3ccccc3)CC2)c1 | 1% | -5% | -18% | -2% | 2% | 0%

High-throughput results: PubChem BioAssay, National Center for Advancing Translational Sciences (NCATS)
